This is an account of results in ChEMBL document CHEMBL2218924, “A broad activity screen in support of a chemogenomic map for kinase signalling research and drug discovery” (Biochem J, 2013).

For assay [1], the target named is T1, Ephrin type-A receptor 3 (Homo sapiens) (UniProt P29320).
T1 sequence (whole entry): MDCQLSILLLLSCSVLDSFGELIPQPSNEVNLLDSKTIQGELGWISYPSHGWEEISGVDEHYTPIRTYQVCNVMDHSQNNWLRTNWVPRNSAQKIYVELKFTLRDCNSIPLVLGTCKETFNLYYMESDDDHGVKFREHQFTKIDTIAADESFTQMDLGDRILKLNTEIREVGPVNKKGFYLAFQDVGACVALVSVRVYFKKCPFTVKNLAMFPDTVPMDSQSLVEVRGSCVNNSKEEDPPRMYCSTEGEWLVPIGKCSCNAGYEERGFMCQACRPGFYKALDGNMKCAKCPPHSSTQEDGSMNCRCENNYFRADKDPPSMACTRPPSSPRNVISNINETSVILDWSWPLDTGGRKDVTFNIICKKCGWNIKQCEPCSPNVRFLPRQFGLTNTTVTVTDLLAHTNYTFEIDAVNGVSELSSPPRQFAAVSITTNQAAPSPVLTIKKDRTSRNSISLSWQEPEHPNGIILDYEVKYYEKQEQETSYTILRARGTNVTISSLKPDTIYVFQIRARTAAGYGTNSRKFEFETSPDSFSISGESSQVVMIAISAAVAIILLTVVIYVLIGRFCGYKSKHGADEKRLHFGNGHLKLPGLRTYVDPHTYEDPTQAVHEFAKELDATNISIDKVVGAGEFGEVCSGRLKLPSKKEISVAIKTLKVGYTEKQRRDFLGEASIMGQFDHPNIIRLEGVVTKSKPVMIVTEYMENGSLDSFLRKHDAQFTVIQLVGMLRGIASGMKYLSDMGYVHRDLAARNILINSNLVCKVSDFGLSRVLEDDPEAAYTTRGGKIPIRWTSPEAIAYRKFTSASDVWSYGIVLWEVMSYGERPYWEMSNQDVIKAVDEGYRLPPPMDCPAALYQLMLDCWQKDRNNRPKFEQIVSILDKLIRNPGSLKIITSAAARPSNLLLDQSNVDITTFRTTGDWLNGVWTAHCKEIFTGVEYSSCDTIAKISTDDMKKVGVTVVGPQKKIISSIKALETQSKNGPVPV
Conditions: at 10 µM.

For assay [2], the target named is Ephrin type-A receptor 4 (Homo sapiens) (UniProt P54764). Conditions: at 1 µM.
The target is the same in assay [3]. Conditions: at 10 µM.
The target of assay [4] is Ephrin type-A receptor 5 (Homo sapiens) (UniProt P54756). To be noted: at 1 µM.
The target is the same in assay [5]. To be noted: at 10 µM.
The target of assay [6] is Ephrin type-A receptor 7 (Homo sapiens) (UniProt Q15375). Conditions: at 1 µM.
Assay [7] has the same target. Conditions: at 10 µM.
Assay [8] has as its target T2, Ephrin type-A receptor 8 (Homo sapiens) (UniProt P29322).
T2 sequence (whole entry): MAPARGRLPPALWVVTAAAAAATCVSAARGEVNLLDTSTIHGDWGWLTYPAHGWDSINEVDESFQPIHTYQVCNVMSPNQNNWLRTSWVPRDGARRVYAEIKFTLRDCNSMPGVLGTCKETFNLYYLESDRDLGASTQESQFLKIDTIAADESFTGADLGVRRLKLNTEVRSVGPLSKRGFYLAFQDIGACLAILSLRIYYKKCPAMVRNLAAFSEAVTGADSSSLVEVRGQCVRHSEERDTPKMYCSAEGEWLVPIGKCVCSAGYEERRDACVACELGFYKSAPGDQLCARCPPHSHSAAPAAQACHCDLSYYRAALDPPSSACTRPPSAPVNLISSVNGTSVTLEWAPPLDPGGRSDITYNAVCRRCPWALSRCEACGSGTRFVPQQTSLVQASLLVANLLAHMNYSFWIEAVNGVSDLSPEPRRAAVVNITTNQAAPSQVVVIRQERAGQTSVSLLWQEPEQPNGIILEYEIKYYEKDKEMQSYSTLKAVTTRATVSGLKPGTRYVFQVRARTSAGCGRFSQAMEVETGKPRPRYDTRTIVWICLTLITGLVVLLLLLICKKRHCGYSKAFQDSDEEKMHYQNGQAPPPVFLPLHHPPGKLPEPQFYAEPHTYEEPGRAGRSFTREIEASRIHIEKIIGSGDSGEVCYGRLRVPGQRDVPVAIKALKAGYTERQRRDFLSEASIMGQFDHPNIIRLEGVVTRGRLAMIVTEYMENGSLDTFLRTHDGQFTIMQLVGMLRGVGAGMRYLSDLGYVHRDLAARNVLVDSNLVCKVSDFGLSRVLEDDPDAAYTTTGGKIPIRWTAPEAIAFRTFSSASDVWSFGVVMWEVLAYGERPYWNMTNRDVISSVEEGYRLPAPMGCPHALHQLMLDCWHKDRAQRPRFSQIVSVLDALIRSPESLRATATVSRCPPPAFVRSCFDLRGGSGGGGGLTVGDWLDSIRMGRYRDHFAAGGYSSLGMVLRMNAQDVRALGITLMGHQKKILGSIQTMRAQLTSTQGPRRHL
Conditions: at 1 µM.

Assay [9] addresses T2, Ephrin type-A receptor 8 (Homo sapiens). To be noted: at 10 µM.
Assay [10] has as its target T3, Ephrin type-B receptor 1 (Homo sapiens) (UniProt P54762).
T3 sequence (whole entry): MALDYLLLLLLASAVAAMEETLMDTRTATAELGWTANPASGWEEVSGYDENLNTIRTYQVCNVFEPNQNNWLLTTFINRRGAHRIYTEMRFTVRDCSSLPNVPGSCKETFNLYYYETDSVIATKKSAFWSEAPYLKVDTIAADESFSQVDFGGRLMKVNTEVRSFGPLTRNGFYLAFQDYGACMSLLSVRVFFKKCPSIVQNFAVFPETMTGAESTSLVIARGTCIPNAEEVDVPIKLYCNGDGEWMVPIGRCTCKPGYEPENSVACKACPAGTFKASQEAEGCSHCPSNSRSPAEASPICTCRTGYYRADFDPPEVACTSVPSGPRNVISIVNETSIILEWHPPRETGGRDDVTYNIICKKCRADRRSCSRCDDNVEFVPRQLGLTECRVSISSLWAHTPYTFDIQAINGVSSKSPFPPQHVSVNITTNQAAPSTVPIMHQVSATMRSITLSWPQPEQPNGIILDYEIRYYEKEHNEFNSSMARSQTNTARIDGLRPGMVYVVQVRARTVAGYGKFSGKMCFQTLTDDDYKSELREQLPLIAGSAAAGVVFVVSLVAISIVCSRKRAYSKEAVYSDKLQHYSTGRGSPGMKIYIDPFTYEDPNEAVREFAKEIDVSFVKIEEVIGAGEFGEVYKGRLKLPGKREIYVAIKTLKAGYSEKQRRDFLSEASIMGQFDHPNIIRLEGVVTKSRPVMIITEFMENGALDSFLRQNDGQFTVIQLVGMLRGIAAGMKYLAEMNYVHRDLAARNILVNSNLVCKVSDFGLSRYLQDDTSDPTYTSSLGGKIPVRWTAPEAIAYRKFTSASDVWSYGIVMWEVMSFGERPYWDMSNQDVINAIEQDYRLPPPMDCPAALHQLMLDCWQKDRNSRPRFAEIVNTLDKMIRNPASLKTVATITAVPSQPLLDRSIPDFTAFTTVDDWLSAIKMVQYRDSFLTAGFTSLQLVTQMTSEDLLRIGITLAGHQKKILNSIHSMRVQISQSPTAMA
To be noted: at 1 µM.

Each structure is given as a SMILES string.

Ephrin type-A receptor 7 (Homo sapiens), sequence (Q15375 28-998 limits assumed): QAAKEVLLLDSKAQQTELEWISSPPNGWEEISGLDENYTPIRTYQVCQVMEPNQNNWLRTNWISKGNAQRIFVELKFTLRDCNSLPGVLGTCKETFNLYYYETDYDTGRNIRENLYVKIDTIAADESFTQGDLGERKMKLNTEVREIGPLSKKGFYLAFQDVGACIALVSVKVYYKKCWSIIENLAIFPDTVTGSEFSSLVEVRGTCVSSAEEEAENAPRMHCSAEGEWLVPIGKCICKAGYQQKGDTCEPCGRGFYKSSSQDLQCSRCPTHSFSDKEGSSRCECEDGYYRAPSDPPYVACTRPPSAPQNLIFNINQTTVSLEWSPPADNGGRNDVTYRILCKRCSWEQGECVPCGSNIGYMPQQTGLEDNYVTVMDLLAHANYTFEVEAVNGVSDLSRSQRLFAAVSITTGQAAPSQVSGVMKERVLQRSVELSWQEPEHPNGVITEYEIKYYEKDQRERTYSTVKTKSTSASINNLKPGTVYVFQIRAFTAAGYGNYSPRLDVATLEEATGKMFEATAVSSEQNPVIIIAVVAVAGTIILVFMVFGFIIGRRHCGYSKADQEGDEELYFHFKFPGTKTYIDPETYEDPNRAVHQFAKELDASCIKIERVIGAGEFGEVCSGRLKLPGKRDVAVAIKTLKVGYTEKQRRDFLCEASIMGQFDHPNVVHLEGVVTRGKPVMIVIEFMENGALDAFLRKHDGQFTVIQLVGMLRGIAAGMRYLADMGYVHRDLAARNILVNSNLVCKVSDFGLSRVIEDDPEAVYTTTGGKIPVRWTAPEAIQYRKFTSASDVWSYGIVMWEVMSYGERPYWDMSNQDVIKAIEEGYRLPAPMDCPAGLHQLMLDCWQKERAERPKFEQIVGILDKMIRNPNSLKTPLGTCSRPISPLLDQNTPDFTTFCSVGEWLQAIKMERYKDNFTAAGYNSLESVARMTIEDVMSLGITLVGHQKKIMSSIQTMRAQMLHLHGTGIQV
Ephrin type-A receptor 5 (Homo sapiens), sequence (P54756 whole entry): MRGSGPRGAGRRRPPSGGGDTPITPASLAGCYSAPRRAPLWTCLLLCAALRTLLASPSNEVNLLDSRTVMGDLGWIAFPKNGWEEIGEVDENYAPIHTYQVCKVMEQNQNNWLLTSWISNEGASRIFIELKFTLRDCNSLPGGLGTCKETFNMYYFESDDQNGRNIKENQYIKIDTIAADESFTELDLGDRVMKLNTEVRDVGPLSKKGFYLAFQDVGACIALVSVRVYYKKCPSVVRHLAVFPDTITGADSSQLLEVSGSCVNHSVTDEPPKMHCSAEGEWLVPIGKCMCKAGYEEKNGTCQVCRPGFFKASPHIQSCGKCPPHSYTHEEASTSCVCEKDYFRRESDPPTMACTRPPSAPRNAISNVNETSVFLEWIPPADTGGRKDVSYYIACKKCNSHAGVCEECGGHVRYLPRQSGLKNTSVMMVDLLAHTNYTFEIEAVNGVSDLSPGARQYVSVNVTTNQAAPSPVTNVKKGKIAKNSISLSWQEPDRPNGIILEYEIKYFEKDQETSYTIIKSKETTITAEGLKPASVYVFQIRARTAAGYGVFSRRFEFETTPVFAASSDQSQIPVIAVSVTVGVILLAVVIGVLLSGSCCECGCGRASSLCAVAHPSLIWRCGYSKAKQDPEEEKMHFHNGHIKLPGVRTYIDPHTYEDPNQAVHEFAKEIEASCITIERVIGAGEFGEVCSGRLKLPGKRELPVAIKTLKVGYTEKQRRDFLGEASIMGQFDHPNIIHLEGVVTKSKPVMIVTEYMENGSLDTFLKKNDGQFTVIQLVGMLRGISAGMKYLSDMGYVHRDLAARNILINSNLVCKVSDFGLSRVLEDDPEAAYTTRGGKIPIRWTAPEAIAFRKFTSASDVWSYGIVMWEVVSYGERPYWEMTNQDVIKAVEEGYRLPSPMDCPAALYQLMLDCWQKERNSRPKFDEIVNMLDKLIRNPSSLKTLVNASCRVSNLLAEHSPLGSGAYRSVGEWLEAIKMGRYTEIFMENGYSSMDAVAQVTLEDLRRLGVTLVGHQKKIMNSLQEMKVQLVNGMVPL
Ephrin type-A receptor 4 (Homo sapiens), sequence (P54764 whole entry): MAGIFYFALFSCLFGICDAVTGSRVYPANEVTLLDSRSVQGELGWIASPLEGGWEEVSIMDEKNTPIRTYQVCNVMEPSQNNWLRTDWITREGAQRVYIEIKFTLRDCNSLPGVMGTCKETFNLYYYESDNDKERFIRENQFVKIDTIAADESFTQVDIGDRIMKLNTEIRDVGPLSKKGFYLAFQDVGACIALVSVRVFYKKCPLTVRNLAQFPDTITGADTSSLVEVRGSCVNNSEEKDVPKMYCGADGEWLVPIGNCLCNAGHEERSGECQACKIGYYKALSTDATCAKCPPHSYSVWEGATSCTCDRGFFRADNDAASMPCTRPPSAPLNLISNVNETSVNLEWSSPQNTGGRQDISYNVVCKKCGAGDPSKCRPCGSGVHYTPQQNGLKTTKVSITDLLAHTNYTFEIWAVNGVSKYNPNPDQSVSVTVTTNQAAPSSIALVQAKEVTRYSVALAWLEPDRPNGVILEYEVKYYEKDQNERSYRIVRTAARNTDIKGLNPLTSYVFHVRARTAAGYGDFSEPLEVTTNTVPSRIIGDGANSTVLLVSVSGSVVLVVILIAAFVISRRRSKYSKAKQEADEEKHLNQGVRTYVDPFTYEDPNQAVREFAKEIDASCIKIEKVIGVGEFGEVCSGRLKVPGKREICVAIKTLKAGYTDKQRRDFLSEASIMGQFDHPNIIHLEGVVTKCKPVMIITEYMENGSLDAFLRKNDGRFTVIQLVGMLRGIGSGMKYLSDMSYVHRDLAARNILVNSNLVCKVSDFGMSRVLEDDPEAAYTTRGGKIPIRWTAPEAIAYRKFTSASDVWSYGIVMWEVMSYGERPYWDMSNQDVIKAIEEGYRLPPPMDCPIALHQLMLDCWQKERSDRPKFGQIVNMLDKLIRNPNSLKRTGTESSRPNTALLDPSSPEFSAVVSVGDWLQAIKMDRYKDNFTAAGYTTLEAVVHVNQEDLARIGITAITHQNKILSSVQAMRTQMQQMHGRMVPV

For the compound `CC(=O)O/N=C1\C(=C2\C(=O)Nc3cc(Br)ccc32)Nc2ccccc21`, the residual activity was determined as 38% in assay [1]; 112% in assay [2]; 84% in [3]; 99% in assay [4]; 47% in assay [5]; 100% in assay [6]. In addition, the residual activity in assay [7] amounted to 79%; in [8] it was 84%; in assay [9], 77%; in assay [10], 86%.
